Measured values published in PubChem BioAssay (NCI).
This is part of a sample that, as a whole, favours compounds with a hit. Of some 79,000 tested, about 15% had one in any assay. No stated cut-off is given here; in the data, active means growth inhibition above about 70%; inactive means the rest.

Columns and labels:
[1] = NCI Yeast Anticancer Drug Screen. Data for the rad52 strain (AID 147);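 further: 0% = growth of vehicle-treated control cultures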; settings: S. cerevisiae rad52 mutant growth inhibition, stronger effect = higher value
Outline: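 Inhibition of yeast growth, referenced to vehicle controls, was the measured output for a strain with defective DNA damage repair.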

[2] = NCI Yeast Anticancer Drug Screen. Data for the wt1 strain (AID 149);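 further: 0% = growth of vehicle-treated wt1 cultures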; settings: S. cerevisiae wt1 strain (SPY 50644) growth inhibition, stronger effect = higher value
Outline: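 Vehicle-normalised growth inhibition; strain wt1; compound exposure.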

[3] = NCI Yeast Anticancer Drug Screen. Data for the rad50EPP+ strain (AID 151);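 further: 0% = growth of vehicle-treated control cultures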; settings: S. cerevisiae rad50 mutant strain, stronger effect = higher value
Outline: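 Genetically defined yeast (rad50EPP+, DNA damage repair alteration) is grown with compound, and inhibition of growth is expressed relative to vehicle-treated controls.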

[4] = NCI Yeast Anticancer Drug Screen. Data for the mgt1 strain (AID 153); settings: S. cerevisiae mgt1 mutant growth inhibition, stronger effect = higher value
Outline: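 In the mgt1 strain, test compounds were added and growth inhibition was determined relative to vehicle-treated controls.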

[5] = NCI Yeast Anticancer Drug Screen. Data for the rad50 strain (AID 155);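 further: 0% = growth of vehicle-only cultures of the same strain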; settings: S. cerevisiae rad50 strain growth inhibition, stronger effect = higher value
Outline: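 A DNA repair-deficient yeast mutant serves as the test organism; compound-induced growth inhibition is calculated against vehicle-treated cells.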

[6] = NCI Yeast Anticancer Drug Screen. Data for the mec2-1 strain (AID 157); settings: S. cerevisiae mec2-1 strain, stronger effect = higher value
Outline: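 Each compound was tested on mec2-1 yeast, a strain altered in DNA damage repair or cell cycle control. Growth inhibition is reported relative to vehicle.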

[7] = NCI Yeast Anticancer Drug Screen. Data for the rad14 strain (AID 159);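 further: 0% = growth of vehicle-treated control cultures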; settings: S. cerevisiae rad14 strain growth inhibition, stronger effect = higher value
Outline: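 Vehicle-treated cultures served as the baseline for growth inhibition of a DNA repair-mutant yeast strain exposed to each compound.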

[8] = NCI Yeast Anticancer Drug Screen. Data for the sgs1 mgt1 strain (AID 161);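 further: 0% = growth of cultures given vehicle only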; settings: S. cerevisiae sgs1 mgt1 strain, stronger effect = higher value
Outline: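 Genetically altered yeast, compound exposure, growth inhibition relative to vehicle.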

[9] = NCI Yeast Anticancer Drug Screen. Data for the CLN2oe strain (AID 163);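 further: 0% = growth of vehicle-only control cultures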; settings: S. cerevisiae CLN2oe strain, stronger effect = higher value
Outline: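 First, the altered yeast strain was treated with each compound; second, its growth was measured; finally, inhibition was derived by comparison with vehicle controls.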

[10] = NCI Yeast Anticancer Drug Screen. Data for the cln2 rad14 strain (AID 165);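 further: 0% = growth equal to vehicle treated cultures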; settings: S. cerevisiae cln2 rad14 strain, stronger effect = higher value
Outline: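 Test compounds were added to cln2 rad14 yeast cultures; inhibition of growth was then determined by comparison with vehicle treatment.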

[11] = NCI Yeast Anticancer Drug Screen. Data for the bub3 strain (AID 167); settings: S. cerevisiae bub3 mutant strain, stronger effect = higher value
Outline: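 Inhibition values come from growth of compound-treated mutant yeast normalised to vehicle-treated controls.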

[12] = NCI Yeast Anticancer Drug Screen. Data for the wt2 strain (AID 169);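 further: 0% = growth of vehicle-treated yeast cultures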; settings: S. cerevisiae wt2 strain growth inhibition, stronger effect = higher value
Outline: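 The panel's yeast strains carry defined changes in DNA repair or cell cycle genes. Each strain is grown with compound, and growth loss is scored relative to vehicle.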

[13] = NCI Yeast Anticancer Drug Screen. Data for the mlh1 strain (AID 171);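 further: 0% = growth of vehicle-treated control cultures of the same strain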; settings: S. cerevisiae mlh1 strain growth inhibition, stronger effect = higher value
Outline: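 Inhibition values reflect reduced yeast growth in the presence of compound, referenced to vehicle controls, using a strain chosen for its alteration in DNA repair or cell cycle control.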

[14] = NCI Yeast Anticancer Drug Screen. Data for the sgs1 strain (AID 173);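 further: 0% = growth of vehicle-only control cultures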; settings: S. cerevisiae sgs1 mutant, stronger effect = higher value
Outline: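 Vehicle-treated cultures served as reference for growth inhibition of a yeast strain altered in DNA damage repair or cell cycle control after compound exposure.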

[15] = NCI Yeast Anticancer Drug Screen. Data for the mlh1 rad18 strain (AID 175); settings: S. cerevisiae mlh1 rad18 strain growth inhibition, stronger effect = higher value
Outline: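 Inhibition values reflect reduced growth of mutant yeast versus vehicle-treated controls following compound exposure; the mutations affect DNA damage repair.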

[16] = NCI Yeast Anticancer Drug Screen. Data for the rad18 strain (AID 177); settings: S. cerevisiae rad18 mutant growth inhibition, stronger effect = higher value
Outline: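 Steps: expose repair-mutant yeast to compound; measure growth; express as inhibition relative to vehicle control.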

[17] = at 5.0 µM (retest, dose inferred, filed as 0.5)
[18] = at 50.0 µM (retest, dose inferred, filed as 5.0)

Measured: growth inhibition

COc1ccc2nc3c([N+](=O)[O-])ccc(NCCN(C)C)c3c(NCCN(C)C)c2c1
inactive: [1]; at 1.2 µM 15% | [1]; at 3.7 µM 10% | [1]; at 11.0 µM 26% | [1]; at 33.0 µM 28% | [1]; at 100.0 µM 23% | [2]; at 1.2 µM -3% | [2]; at 3.7 µM -3% | [2]; at 11.0 µM -3% | [2]; at 33.0 µM -2% | [2]; at 100.0 µM 0% | [3]; at 1.2 µM 0% | [3]; at 3.7 µM 3% | [3]; at 11.0 µM 1% | [3]; at 33.0 µM 5% | [3]; at 100.0 µM 14% | [4]; at 1.2 µM 0% | [4]; at 3.7 µM 2% | [4]; at 11.0 µM 1% | [4]; at 33.0 µM 1% | [4]; at 100.0 µM 2% | [5]; at 1.2 µM -1% | [5]; at 3.7 µM 0% | [5]; [17] 16% | [5]; at 11.0 µM 0% | [5]; at 33.0 µM 2% | [5]; [18] 33% | [5]; at 50.0 µM 26.9% | [5]; at 100.0 µM 12% | [6]; at 1.2 µM -1% | [6]; at 3.7 µM -4% | [6]; [17] 15% | [6]; at 11.0 µM -5% | [6]; at 33.0 µM 0% | [6]; [18] 17% | [6]; at 50.0 µM 35% | [6]; at 100.0 µM 3% | [7]; at 1.2 µM -2% | [7]; at 3.7 µM -3% | [7]; at 11.0 µM -3% | [7]; at 33.0 µM -4% | [7]; at 100.0 µM 1% | [8]; [17] -2% | [8]; [18] 14% | [8]; at 50.0 µM 3.95% | [9]; at 1.2 µM -5% | [9]; at 3.7 µM -1% | [9]; at 11.0 µM 1% | [9]; at 33.0 µM -5% | [9]; at 100.0 µM -5% | [10]; [17] 29% | [10]; [18] 61% | [10]; at 50.0 µM 62.4% | [11]; at 1.2 µM -3% | [11]; at 3.7 µM -7% | [11]; [17] 14% | [11]; at 11.0 µM 1% | [11]; at 33.0 µM -3% | [11]; [18] -1% | [11]; at 50.0 µM 20.4% | [11]; at 100.0 µM -3% | [12]; at 1.2 µM -3% | [12]; at 3.7 µM 0% | [12]; at 11.0 µM -1% | [12]; at 33.0 µM -1% | [12]; at 100.0 µM -2% | [13]; at 1.2 µM -1% | [13]; at 3.7 µM -2% | [13]; at 11.0 µM -1% | [13]; at 33.0 µM -1% | [13]; at 100.0 µM 1% | [14]; at 1.2 µM 3% | [14]; at 3.7 µM 6% | [14]; at 11.0 µM 2% | [14]; at 33.0 µM 2% | [14]; at 100.0 µM 2% | [15]; [17] -7% | [15]; [18] 24% | [15]; at 50.0 µM -21.4% | [16]; at 1.2 µM 6% | [16]; at 3.7 µM 6% | [16]; at 11.0 µM 7% | [16]; at 33.0 µM 1% | [16]; at 100.0 µM -6%
